L3MBTL1 inh = qHTS Assay for the Inhibitors of L3MBTL1; actives 0.66% (n = 230,000); Potency, µM (titrated, usually from 57.1 µM), for inactives: top-dose activity, negative = inhibition, usual class: inhibitors; Lethal(3)malignant brain tumor-like protein 1 (Homo sapiens), Q9Y468; AID 485360, 2010; AlphaScreen L3MBTL1–H3K9me1 peptide binding; note: % is set by controls: 0 for no effect and ±100 for the full control effect; nearly all actives have a fitted effect of over 60% in size
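First, the protein-peptide complex forms for 30 min at room temperature (L3MBTL1 50 nM, biotinylated H3K9me1 peptide 75 nM). Next, compounds are pin-transferred and incubated 30 min. Finally, AlphaScreen beads are added and read after 30 min.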
BAZ2B block = qHTS Assay for Inhibitors of BAZ2B; Bromodomain adjacent to zinc finger domain protein 2B (Homo sapiens), Q9UIF8; AlphaScreen BAZ2B-H3K14Ac peptide displacement; Potency, µM (series often up to 114 µM), inactives show top-dose activity change, negative = inhibition, usual class: inhibitors; actives 4.4% (n = 360,000); AID 504333, 2011; note: % is set by controls: 0 for no effect and ±100 for the full control effect; nearly all actives have a fitted effect of over 60% in size
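Inhibition is scored as reduced AlphaScreen emission. The BAZ2B/b-H3(5-23)K14Ac complex (50 nM each) in PBS pH 7.4, 0.01% Tween-20 meets compound (up to 110 uM) for 30 min at RT before bead addition.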
G9a inh = qHTS Assay for Inhibitors of Histone Lysine Methyltransferase G9a; Histone-lysine N-methyltransferase EHMT2 (Homo sapiens), Q96KQ7; G9a H3K9 monomethylation, AlphaScreen, 2 h; Potency, µM (doses to about 102 µM), for the others: at the highest dose activity, negative = inhibition, usual class: inhibitors; actives 8.8% (n = 350,000); AID 504332, 2011; note: % is set by controls: 0 for no effect and ±100 for the full control effect; nearly all actives have a fitted effect of over 75% in size
Target sequence (Q96KQ7 913-1193 limits assumed): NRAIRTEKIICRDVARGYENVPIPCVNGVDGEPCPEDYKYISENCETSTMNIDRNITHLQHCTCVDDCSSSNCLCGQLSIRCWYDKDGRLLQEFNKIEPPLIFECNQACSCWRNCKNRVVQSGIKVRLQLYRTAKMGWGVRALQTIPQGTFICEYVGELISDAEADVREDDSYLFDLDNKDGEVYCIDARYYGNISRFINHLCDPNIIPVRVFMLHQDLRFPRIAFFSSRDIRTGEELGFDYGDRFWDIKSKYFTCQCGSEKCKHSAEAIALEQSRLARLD
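Step 1: enzyme (final 20 nM) with compound, 15 min RT. Step 2: substrate peptide 500 nM and SAM 20 uM, 2 h RT. Step 3: anti-H3K9me1 antibody and AlphaScreen beads, 10 min, then plate read.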
JMJD2A Tudor = qHTS Assay for Inhibitors of JMJD2A-Tudor Domain; Lysine-specific demethylase 4A (Homo sapiens), O75164; AlphaScreen JMJD2A-Tudor / H3K4me3 peptide binding; Potency, µM (series often up to 114 µM), for the others: top-dose activity change, negative = inhibition, actives largely listed as inhibitors; actives 4.4% (n = 390,000); note: % is set by controls: 0 for no effect and ±100 for the full control effect; nearly all actives have a fitted effect of over 50% in size
HP1b chromo inh = HTS for Inhibitors of HP1-beta Chromodomain Interactions with Methylated Histone Tails. AlphaScreen HP1-beta / biotin-H3K9me3 peptide binding. Potency, µM (series often up to 114 µM), inactives show at the top dose activity change, negative = inhibition, usual class: inhibitors. actives 0.56% (n = 390,000). Chromobox protein homolog 1 (Homo sapiens), P83916; note: nearly all actives have a fitted effect of over 70% in size
Target sequence (P83916 whole entry, looked up): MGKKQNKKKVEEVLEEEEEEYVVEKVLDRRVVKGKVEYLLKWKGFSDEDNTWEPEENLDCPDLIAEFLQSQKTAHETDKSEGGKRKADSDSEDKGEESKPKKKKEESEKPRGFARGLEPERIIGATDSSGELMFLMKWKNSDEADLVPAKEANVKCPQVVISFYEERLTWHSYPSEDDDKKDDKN
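AlphaScreen: HP1-beta (50 nM) preformed 30 min with biotin-H3(1-18)K9me3 peptide (50 nM) in PBS pH 7.4, 0.01% Tween-20. Compound added for 30 min at RT, then streptavidin donor/nickel chelate acceptor beads (10 ug/mL) for 30 min.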
The depositor's hits bear a star; ? = inconclusive; / = no result given; ! = not confirmed by another sample; [ ] = remark or other dose. Shown are actives, neighbours in structure and some others; about 11% of the full set was active somewhere. Calls come from the whole dose curve; as a rule, active = well fitted inhibition curve with a large enough effect; inconclusive = small, poorly fitted or top-dose-only effect; inactive = no such curve, though single readings can be large or run the other way. Potency is the fitted concentration of half-maximal effect.

SMILES	L3MBTL1 inh	BAZ2B block	G9a inh	JMJD2A Tudor	HP1b chromo inh
COc1ccc(-c2nc3sc(CCNC(=O)C(=O)Nc4ccc(C)c(F)c4)c(C)n3n2)cc1	/	-17%	4%[59 µM]	-19%	18%
Cn1ncc(Cl)c1C(=O)Nc1nc2ccc(Cl)cc2s1	9%	-4%	7.9µM*	-10%	-16%
Cn1c(C(=O)NCc2ccco2)cc2c(=O)[nH]c3ccccc3c21	-3%	-8%	-1%[59 µM]	100µM*	47%
COc1ccc(N2CCN(c3ccc4nnc(CCC(=O)Nc5ccc(C)cc5)n4n3)CC2)cc1	3%	45µM*	/	?	?
Cc1ccc2c(c1)c(C)cc(=O)n2CCC(=O)O	?	50µM*	?	89µM*	-16%
COc1ccc(Cl)cc1NC(=O)CSc1nnc(C2CC2)n1N	8%	10%	79µM*	-11%	26%
COc1ccccc1NCC(O)Cn1c2ccccc2c2ccccc21 (centres undefined)	/	40µM*	?	40µM*	?
C=CCOc1ccc(/C=C2\SC(=S)N(NS(=O)(=O)c3ccccc3)C2=O)cc1	/	50µM*	27%[2.33 µM]	?	-25%
O=C(CN1C(=O)/C(=C\c2cccc(Br)c2)Oc2ccccc21)NCCCN1CCOCC1	/	-6%	17%[59 µM]	45µM*	58%
Clc1ccccc1CN1CCN(c2ncccn2)CC1	-6%	?	32µM*	1µM*	?
CCCCCOc1ccc(C(=O)CCC(=O)Nc2ccc(NC(C)=O)cc2)cc1	/	3%	15%	-17%	26%
COc1ccc(-n2c(C)nc3cc(C(=O)NC4CCCC4)ccc32)cc1	/	-8%	-19%[59 µM]	7%	-2%
Cc1nn(-c2ccccc2)c2[nH]c(=O)c(CNc3ccc(N4CCOCC4)cc3)cc12	-20%	45µM*	32µM*	?	?
COc1ccc(OCC(=O)NC(=S)NNC(=O)COc2ccc(Br)cc2Cl)cc1	5%	-8%	1.6µM*	8.9µM*	?
Cc1ccc(CN2CCN(/N=C/C(Br)=C\c3ccccc3)CC2)cc1	5%	32µM*	/	?	-24%
CC1(C)CC(=O)C(N=Nc2ccc(C(F)(F)F)cc2[N+](=O)[O-])=C(O)C1	-16%	20µM*	/	50µM*	?
O=C(/C=C/C(=O)N1CCc2ccccc2C1)N1CCc2ccccc2C1	/	-14%	0%[59 µM]	-15%	28%
CCOc1ccccc1CNC(=O)C1CCN(c2nnc(-n3c(C)ccc3C)s2)CC1	/	-25%	-14%[59 µM]	-21%	13%
CCc1ccccc1N(CC(=O)N1CCN(c2ccccc2)CC1)S(C)(=O)=O	-2%	/	-17%[59 µM]	79µM*	-21%
OC(COc1ccc(F)cc1)CN1CCN(CC(O)COc2ccc(F)cc2)CC1 (centres undefined)	/	1%	14%	-11%	66%
COc1ccc(C2CC(=O)C(C(c3ccc(O)cc3)C3C(=O)CC(c4ccc(OC)cc4)CC3=O)C(=O)C2)cc1 (centres undefined)	-10%	-36%	25µM*	/	/
O=C1OC2(CCCCC2)OC(=O)C1=CNc1nccs1	10%	-22%	50µM*	-12%	32%
COc1ccc2cc(CNc3ccc(C)cc3)c(=O)n(CC(=O)Nc3ccc(OC)c(Cl)c3)c2c1	/	-14%	-29%[59 µM]	-11%	21%
S=c1[nH]nc(C2CCCCC2)n1/N=C/C(Cl)=C\c1ccccc1	0%	-3%	25µM*	?	-9%
CCNC(=O)c1nn(-c2ccccc2C)nc1CO	/	-19%	7%[59 µM]	-8%	49%
SMILES	L3MBTL1 inh	BAZ2B block	G9a inh	JMJD2A Tudor	HP1b chromo inh
O=C(N/N=C/C=C/c1ccccc1)c1ccncc1	27%	4%	42%[59 µM]	?	13%
Cc1ccc2nc(NC(=O)C3CCCN(S(=O)(=O)c4cccc5nsnc45)C3)sc2c1 (centres undefined)	-10%	-39%	35µM*	?	-3%
Cc1ccc(OCC(=O)N2CCN(S(=O)(=O)c3ccc(Cl)cc3)CC2)c([N+](=O)[O-])n1	-4%	-6%	40µM*	-15%	12%
Cc1nn(CCCC(=O)Nc2sc3c(c2C#N)CCC3)c(C)c1[N+](=O)[O-]	-6%	?	32µM*	?	?
Cc1ccc(Cn2c(C)c3cnn(CC(=O)NCCc4ccc(Cl)cc4)c(=O)c3c2C)cc1	/	0%	2%[59 µM]	-17%	19%
CCOc1ccc(NC(=O)c2cccc(N3CCCS3(=O)=O)c2)cc1	/	-5%	7%[59 µM]	-9%	22%
Cc1ccc2c(c1)c1c3n2CCN=C3CCC1	4%	/	18µM*	-24%	11%
COc1cccc(-c2nc(NC3CCNCC3)c3ccccc3n2)c1	/	/	14%[0.501 µM]	/	/
CC(C)C[C@H](NC(=O)OC(C)(C)C)C(=O)N[C@@H](CO)[C@H](O)[C@@H]1C[C@@H]1C(=O)N(C)C	34%	12%	/	-9%	41%
CCCSc1n[nH]c(NC(C)=O)n1	-2%	-5%	?	-19%	21%
CCOC(=O)C1CCN(CC(O)COCc2ccc(Cl)cc2)CC1 (centres undefined)	/	-5%	22%	11%	33%
Cc1cccc(Nc2nc(NCCCN3CCOCC3)nc(N)c2[N+](=O)[O-])c1	-2%	?	18%[59 µM]	?	-12%
CCN(CC)CCc1nc(-c2ccccc2)no1	-3%	-4%	13µM*!	40µM*	13%
OCCN=c1cc(-c2ccccc2)oc2ccc(Cl)cc12	14%	?	-15%[0.501 µM]	-22%	12%
CC(CCc1ccccc1)NC(=O)C1CCCN(c2nnc(-n3cccc3)s2)C1 (centres undefined)	?	12%	9%[59 µM]	-35%	21%
O=C(Nc1cc(C(F)(F)F)ccc1-n1cncn1)c1ccc([N+](=O)[O-])o1	-4%	0%	24%[0.501 µM]	-28%	-2%
CCCn1cnc2cc(NCc3ccccn3)ccc21	-11%	50µM*	10µM*	56µM*	1%

Screening results: PubChem, National Center for Advancing Translational Sciences (NCATS)
